In test [1] the target is Peroxisome proliferator-activated receptor gamma (Homo sapiens) (UniProt P37231). The experiment in a line: qHTS assay for small molecule antagonists of peroxisome proliferator-activated receptor gamma signaling (AID 588537; active = well fitted inhibition curve with a large enough effect in the signal ratio, with a control signal flat, not every such curve was filed as active; the % refers to the signal ratio;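 also: reporter cells co-stimulated with 50 nM rosiglitazone agonist during compound treatment; % of control where 0% means no effect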). In outline:
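Read-out: CCF4 fluorescence (ex 405, em 460/530 nm) after 2 h at RT. Cells were HEK293 carrying a UAS-bla reporter and treated 16 h at 37 C with compound plus rosiglitazone (50 nM final). Normalized to rosiglitazone and DMSO.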
Background: In qHTS, concentration-response curves come from the screen itself.

Test [2] has as its target Vitamin D3 receptor (Homo sapiens) (UniProt P11473). The experiment in a line: qHTS assay for small molecule antagonists of vitamin D receptor signaling (AID 588541).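 Also: receptor activated by calcitriol during compound treatment; series mostly up to about 77 µM; % is scaled to controls: 0 for no effect and ±100 for the full control effect.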 In outline:
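VDR-UAS-bla HEK293T cells in 2% charcoal-stripped FBS were stimulated with 1-alpha,25-dihydroxyvitamin D3 (3 nM final) plus compound for 16 h at 37 C. The beta-lactamase CCF4 readout was normalized to 50 nM agonist and DMSO, and Hill fits gave IC50.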

For test [3] the target is unchanged. The experiment in a line: qHTS assay for small molecule agonists of vitamin D receptor signaling (AID 588543).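 Also: 0% = DMSO basal and 100% = reference agonist control.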 In outline:
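Measured: β-lactamase reporter activity (CCF4, 405 nm excitation, 460/530 nm emission) in HEK293T VDR-UAS-bla cells after 16 h compound exposure at 37 °C. Normalization against 50 nM 1α,25-dihydroxyvitamin D3 and DMSO; Hill-fit EC50.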

Test [4] is described as follows: qHTS assay for small molecule agonists of retinoid X receptor alpha signaling (AID 588544). The conditions noted are these: HEK293T RXRa-UAS-bla, beta-lactamase reporter, 18 h; 530 nm emission.
Test [5] has as its target Retinoic acid receptor RXR-alpha (Homo sapiens) (UniProt P19793). The description is as above.
Test [6] has as its target Thyroid hormone receptor beta (Homo sapiens) (UniProt P10828). The experiment in a line: qHTS assay for small molecule agonists of thyroid hormone receptor beta signaling (AID 588545).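 Also: 0% = DMSO only and 100% = 10 nM T3.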 In outline: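 Beta-lactamase reporter activity under TR response element control is measured in HEK 293 cells after 18 hrs compound exposure. Signal is ratiometric CCF4 fluorescence, 460/530 nm.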

The nature of test [7]: qHTS assay for small molecule antagonists of retinoid X receptor alpha signaling (AID 588546; active = well fitted inhibition curve with a large enough effect in the signal ratio, with a control signal flat, not every such curve was filed as active; the % refers to the signal ratio;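 also: cells stimulated with 9-cis-retinoic acid as agonist; % is scaled to controls: 0 for no effect and ±100 for the full control effect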). The conditions noted are these: HEK293T RXRa-UAS-bla, beta-lactamase ratio, antagonist mode; measured here: W530 green channel, cytotoxicity proxy. The essentials:
(§1)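 Beta-lactamase reporter inhibition, read as CCF4 fluorescence ratio (ex 405, em 460/530 nm) after 2 h at RT. HEK293T UAS-bla cells, 2500/well, were stimulated with 9-cis-RA at 500 or 100 nM final alongside test compound for 18 h at 37 C.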

Test [8] addresses Retinoic acid receptor RXR-alpha (Homo sapiens) (UniProt P19793). Described as above. The conditions noted are these: HEK293T RXRa-UAS-bla, beta-lactamase ratio, antagonist mode. The essentials: as §1
The target of test [9] is Thyroid hormone receptor beta (Homo sapiens) (UniProt P10828). The experiment in a line: qHTS assay for small molecule antagonists of thyroid hormone receptor beta signaling (AID 588547; active = well fitted inhibition curve with a large enough effect in the signal ratio, with a control signal flat, not every such curve was filed as active; the % refers to the signal ratio;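 also: cells stimulated with 0.4 nM T3 agonist during compound exposure; series mostly up to about 77 µM; % is scaled to controls: 0 for no effect and ±100 for the full control effect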). The conditions noted are these: TR-UAS-bla HEK293, beta-lactamase ratio, antagonist mode, 18 h. In outline: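 TR-UAS-bla GripTite HEK293 cells in 2% charcoal/dextran FBS medium; compounds 0.59 nM to 92 uM with T3 at 0.4nM final, 18 h at 37 C. Beta-lactamase read by CCF4 fluorescence (460/530 nm); Hill fits gave IC50 and efficacy.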

The target of test [10] is Voltage-gated inwardly rectifying potassium channel KCNH2 (Homo sapiens) (UniProt Q12809). The experiment in a line: qHTS Assay for Small Molecule Inhibitors of the Human hERG Channel Activity (AID 588834; active = well fitted curve in the direction sought with a large enough effect; an effect the other way counts as inactive or inconclusive;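 also: top concentration of the series differs between compounds; % is scaled to controls: 0 for no effect and ±100 for the full control effect; lower thallium flux fluorescence means stronger hERG block; nearly all actives have a fitted effect of over 50% in size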). The essentials: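 Homogeneous FluxOR thallium flux assay using hERG-expressing U2OS cells (BacMam). Compound treatment about 10 minutes preceded stimulation; reduced fluorescence taken as channel block.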

For test [11], the target named is Luciferin 4-monooxygenase (Photinus pyralis) (UniProt P08659). The experiment in a line: Biochemical firefly luciferase enzyme assay for NPC (AID 624030; active = well fitted curve in the direction sought with a large enough effect; an effect the other way counts as inactive or inconclusive;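 also: purified P. pyralis luciferase at 10 nM with luciferin and ATP substrate; series mostly up to about 59 µM; 0% = DMSO and -100% = full luciferase inhibition by PTC124 control; nearly all actives have a fitted effect of over 70% in size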). In outline:
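Purified P. pyralis luciferase at 10 nM in 50 mM Tris Acetate (final), luminescence read within 5 minutes of enzyme addition to compounds. Activity normalised to PTC124 versus DMSO; concentration-response curves classed by r2, magnitude and activity.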

Test [12] can be described thus: S16 Schwann cell viability assay (CellTiter-Glo assay) (AID 624031; active = well fitted curve in the direction sought with a large enough effect; an effect the other way counts as inactive or inconclusive;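 also: cellular ATP luminescence as a viability measure; series mostly up to about 58 µM; plate controls were DMSO-treated cells for no effect and cell-free wells for full effect; nearly all actives have a fitted effect of over 70% in size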). In outline: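 This viability control uses native rat S16 Schwann cells grown in DMEM plus 10% FBS. After a 24 h compound treatment at 37 °C, CellTiter-Glo luminescence reports ATP content, scaled against DMSO-treated and cell-free wells.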
In general terms: In ATP-based viability assays light output follows the ATP content of the culture.

Test [13] is described as follows: S16 Schwann cell PMP22 intronic element beta-lactamase assay (AID 624044). Also: nearly all actives have a fitted effect of over 15% in size. Also: potency is read from the fitted curve at half-maximal effect. The essentials: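 Beta-lactamase reporter under a PMP22 intronic regulatory element in stable S16 rat Schwann cells; 24 h compound exposure. 460 nm blue signal normalized between DMSO (0%) and potassium clavulanate, with 535 nm FRET tracking viability; curves classed by r2 and response.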

Test [14] in a line: S16 Schwann cell PMP22 intronic element firefly luciferase assay (AID 624032; active = well fitted curve in the direction sought with a large enough effect; an effect the other way counts as inactive or inconclusive; also: nearly all actives have a fitted effect of over 30% in size; also: potency is read from the fitted curve at half-maximal effect). In outline:
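Rat S16 Schwann cells stably carrying firefly luciferase driven by a PMP22 intronic element, in 10% FBS, treated 24 h at 37 C. ONE-Glo luminescence normalized to PTC124 control and DMSO (0%); curves classed by r2, magnitude and activity.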

Test [15] concerns the target Glutaminase kidney isoform, mitochondrial (Homo sapiens) (UniProt O94925). Put plainly: qHTS for Inhibitors of Glutaminase (GLS): LOPAC Validation (AID 624146; active = well fitted curve in the direction sought with a large enough effect; an effect the other way counts as inactive or inconclusive; also: nearly all actives have a fitted effect of over 60% in size; also: potency is read from the fitted curve at half-maximal effect). In outline: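 Glutamate formation by hKGA was monitored fluorometrically using coupled glutamate oxidase, HRP and Amplex Red. Substrate was added as 1 mM L-glutamine solution; incubation was 30 min at RT after an initial read.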

The nature of test [16]: qHTS of Trypanosoma Brucei Inhibitors: LOPAC Validation (AID 624147; active = well fitted curve in the direction sought with a large enough effect; an effect the other way counts as inactive or inconclusive; also: 0% is about no effect). The essentials: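 Screened from lowest to highest concentration, compounds were pinned into TbPYK/substrate mixtures, and ADP (130 uM final) was added. Plates sat at room temperature for 45 min prior to Kinase-Glo Plus detection by luminescence.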
Test [17] deals with Glucagon-like peptide 1 receptor (Homo sapiens) (UniProt P43220). Put plainly: qHTS of GLP-1 Receptor Agonists: LOPAC Validation (AID 624148; active = well fitted curve in the direction sought with a large enough effect; an effect the other way counts as inactive or inconclusive;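 also: 0% is about no effect; higher luminescence signal means agonism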). The essentials:
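HEK293 cells stably co-expressing GLP-1R and a cAMP-responsive luciferase reporter, plated 12 hours before compound, then incubated 4-6 hr at 37 deg C. Luminescence read 12 min after detection reagent.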

Test [18] in a line: qHTS of Nrf2 Activators: LOPAC Validation (AID 624149; active = well fitted curve in the direction sought with a large enough effect; an effect the other way counts as inactive or inconclusive; also: 0% is about no effect). The essentials: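 AREc32_Fluc cells, 1000/well, OPTI-MEM + 5% FBS, o/n 37 deg C 5% CO2; compound pin-transfer, 24 hr 37 deg C; Steady-Glo 30 min RT, luminescence read.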
Test [19] is described as follows: HTS Assay for Allosteric Antagonists of the Human D2 Dopamine Receptor: Hit Validation in HTRF (AID 624455; active = well fitted curve in the direction sought with a large enough effect; an effect the other way counts as inactive or inconclusive; also: % is scaled to controls: 0 for no effect and ±100 for the full control effect). In outline:
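HTRF read-out; cells stably expressing D1 receptor; hits scored for inhibition of D1-mediated response. Primary screen: calcium flux, force-coupled inducible Hek293 Trex D2 line, antagonism vs EC80 dopamine.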
On the technique in general: TR-FRET usually uses a lanthanide donor and a delayed reading to cut background.

Several values for one entry are separate records, joined by “and”; a condition that tells them apart may be missing. Equal entries are not always repeated. Records with an inconclusive call do not appear. Activity calls are given as the source filed them. Unless noted, calls follow the shape of the full dose curve.

Chain of Peroxisome proliferator-activated receptor gamma (Homo sapiens) (P37231 whole entry, looked up): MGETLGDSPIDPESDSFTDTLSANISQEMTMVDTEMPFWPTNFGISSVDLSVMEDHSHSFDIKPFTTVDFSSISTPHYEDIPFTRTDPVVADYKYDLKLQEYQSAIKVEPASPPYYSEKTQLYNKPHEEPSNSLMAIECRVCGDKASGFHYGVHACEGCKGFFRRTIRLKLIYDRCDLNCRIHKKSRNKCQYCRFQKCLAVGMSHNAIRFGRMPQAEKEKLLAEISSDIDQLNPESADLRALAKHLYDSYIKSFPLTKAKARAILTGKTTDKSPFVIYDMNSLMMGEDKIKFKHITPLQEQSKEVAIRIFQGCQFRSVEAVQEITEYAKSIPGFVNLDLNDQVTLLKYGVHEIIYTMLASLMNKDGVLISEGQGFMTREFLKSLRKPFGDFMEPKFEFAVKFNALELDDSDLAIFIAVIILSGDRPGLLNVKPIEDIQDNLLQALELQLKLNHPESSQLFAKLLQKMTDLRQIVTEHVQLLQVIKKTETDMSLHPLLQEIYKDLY
Chain of Vitamin D3 receptor (Homo sapiens) (P11473 whole entry, looked up): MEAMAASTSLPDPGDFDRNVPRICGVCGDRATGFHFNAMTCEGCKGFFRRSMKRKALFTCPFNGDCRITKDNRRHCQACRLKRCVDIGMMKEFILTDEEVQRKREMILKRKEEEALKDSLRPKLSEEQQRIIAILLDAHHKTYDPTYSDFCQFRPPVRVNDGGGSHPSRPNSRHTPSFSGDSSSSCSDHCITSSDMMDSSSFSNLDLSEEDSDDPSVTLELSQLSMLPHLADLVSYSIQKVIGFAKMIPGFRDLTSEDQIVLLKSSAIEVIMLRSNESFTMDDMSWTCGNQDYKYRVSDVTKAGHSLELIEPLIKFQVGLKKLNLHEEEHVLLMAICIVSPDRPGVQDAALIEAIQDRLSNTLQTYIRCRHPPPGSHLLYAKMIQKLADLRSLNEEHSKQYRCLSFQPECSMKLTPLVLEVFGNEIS
Chain of Thyroid hormone receptor beta (Homo sapiens) (P10828 whole entry, looked up): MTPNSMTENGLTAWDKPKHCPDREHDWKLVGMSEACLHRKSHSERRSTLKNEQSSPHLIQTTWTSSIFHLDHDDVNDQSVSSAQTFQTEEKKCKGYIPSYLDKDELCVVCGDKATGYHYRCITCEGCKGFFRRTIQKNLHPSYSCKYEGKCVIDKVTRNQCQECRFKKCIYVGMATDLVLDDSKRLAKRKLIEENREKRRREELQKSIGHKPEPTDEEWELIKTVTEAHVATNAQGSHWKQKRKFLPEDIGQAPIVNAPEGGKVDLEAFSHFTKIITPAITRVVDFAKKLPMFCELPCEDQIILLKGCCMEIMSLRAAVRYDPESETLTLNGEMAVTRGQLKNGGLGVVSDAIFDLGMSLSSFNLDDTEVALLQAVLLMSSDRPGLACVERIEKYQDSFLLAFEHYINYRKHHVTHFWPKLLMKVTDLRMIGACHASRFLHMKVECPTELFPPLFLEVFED
Chain of Retinoic acid receptor RXR-alpha (Homo sapiens) (P19793 whole entry, looked up): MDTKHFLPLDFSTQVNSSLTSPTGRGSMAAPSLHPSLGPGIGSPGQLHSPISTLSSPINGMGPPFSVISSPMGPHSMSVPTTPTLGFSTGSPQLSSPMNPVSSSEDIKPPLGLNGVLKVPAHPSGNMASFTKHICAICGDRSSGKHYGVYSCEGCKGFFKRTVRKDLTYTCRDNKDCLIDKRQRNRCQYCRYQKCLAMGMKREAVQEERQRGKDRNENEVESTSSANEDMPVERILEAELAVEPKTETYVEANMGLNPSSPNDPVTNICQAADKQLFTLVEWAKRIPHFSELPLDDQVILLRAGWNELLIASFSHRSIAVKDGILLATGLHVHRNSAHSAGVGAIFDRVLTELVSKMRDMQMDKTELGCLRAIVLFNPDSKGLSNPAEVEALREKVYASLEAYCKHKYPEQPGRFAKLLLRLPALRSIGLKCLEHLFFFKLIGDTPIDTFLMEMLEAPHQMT
Chain of Voltage-gated inwardly rectifying potassium channel KCNH2 (Homo sapiens) (Q12809 whole entry, looked up): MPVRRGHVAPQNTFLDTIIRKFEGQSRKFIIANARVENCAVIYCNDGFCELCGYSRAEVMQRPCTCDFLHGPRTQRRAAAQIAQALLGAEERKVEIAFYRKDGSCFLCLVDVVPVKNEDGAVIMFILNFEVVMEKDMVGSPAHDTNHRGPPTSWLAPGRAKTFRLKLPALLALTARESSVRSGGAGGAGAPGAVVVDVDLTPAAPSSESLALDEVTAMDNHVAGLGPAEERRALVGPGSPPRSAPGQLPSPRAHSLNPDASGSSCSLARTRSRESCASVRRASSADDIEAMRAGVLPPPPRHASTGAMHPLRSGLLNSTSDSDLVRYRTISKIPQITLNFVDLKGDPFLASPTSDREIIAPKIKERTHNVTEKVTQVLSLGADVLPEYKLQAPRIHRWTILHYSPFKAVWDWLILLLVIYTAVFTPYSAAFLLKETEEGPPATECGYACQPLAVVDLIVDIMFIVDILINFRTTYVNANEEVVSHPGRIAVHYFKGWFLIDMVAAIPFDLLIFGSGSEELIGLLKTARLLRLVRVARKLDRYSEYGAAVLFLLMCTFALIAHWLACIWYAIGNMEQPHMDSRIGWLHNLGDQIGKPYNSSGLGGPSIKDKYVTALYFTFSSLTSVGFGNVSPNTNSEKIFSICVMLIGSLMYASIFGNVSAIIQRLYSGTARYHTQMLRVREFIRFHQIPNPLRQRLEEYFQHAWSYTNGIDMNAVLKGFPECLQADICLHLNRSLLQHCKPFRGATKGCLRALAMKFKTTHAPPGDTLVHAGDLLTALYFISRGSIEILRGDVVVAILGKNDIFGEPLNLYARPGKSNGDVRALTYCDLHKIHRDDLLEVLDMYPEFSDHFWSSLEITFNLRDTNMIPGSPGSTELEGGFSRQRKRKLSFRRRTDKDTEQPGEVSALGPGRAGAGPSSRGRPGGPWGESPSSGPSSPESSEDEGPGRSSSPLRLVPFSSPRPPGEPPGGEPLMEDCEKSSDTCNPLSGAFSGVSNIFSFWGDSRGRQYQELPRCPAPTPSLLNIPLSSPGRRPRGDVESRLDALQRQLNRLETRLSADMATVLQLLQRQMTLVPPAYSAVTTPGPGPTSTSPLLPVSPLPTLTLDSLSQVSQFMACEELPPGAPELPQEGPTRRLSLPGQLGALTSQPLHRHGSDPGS
Chain of Luciferin 4-monooxygenase (Photinus pyralis) (P08659 whole entry, looked up): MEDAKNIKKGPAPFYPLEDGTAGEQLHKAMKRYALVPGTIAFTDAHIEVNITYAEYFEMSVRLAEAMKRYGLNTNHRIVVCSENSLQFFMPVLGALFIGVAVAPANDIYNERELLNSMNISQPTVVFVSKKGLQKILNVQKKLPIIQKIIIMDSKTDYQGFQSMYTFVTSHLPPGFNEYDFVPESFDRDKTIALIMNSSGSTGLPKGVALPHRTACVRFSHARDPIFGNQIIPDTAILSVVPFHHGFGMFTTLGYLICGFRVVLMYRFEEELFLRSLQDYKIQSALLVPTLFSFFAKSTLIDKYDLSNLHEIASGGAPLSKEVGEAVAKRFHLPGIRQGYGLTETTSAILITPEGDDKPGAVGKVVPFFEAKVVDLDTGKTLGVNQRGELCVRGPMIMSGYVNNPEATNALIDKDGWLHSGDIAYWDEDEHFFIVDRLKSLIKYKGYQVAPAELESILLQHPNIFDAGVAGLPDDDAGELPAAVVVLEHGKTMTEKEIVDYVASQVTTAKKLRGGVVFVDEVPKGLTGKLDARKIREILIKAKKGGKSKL
Chain of Glucagon-like peptide 1 receptor (Homo sapiens) (P43220 whole entry, looked up): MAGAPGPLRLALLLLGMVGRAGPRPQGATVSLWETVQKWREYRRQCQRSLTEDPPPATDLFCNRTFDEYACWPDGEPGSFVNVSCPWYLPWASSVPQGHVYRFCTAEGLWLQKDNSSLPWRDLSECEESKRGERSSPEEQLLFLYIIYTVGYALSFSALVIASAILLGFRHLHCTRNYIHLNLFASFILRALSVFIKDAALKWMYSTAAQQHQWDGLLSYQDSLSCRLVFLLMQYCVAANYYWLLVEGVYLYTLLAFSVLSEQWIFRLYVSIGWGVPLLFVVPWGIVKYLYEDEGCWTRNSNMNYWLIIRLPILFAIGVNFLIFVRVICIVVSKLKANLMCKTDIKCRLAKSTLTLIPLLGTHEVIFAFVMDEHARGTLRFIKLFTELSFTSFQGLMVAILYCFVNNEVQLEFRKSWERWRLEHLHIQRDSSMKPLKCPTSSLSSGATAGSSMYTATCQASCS
Chain of Glutaminase kidney isoform, mitochondrial (Homo sapiens) (O94925 whole entry, looked up, canonical isoform): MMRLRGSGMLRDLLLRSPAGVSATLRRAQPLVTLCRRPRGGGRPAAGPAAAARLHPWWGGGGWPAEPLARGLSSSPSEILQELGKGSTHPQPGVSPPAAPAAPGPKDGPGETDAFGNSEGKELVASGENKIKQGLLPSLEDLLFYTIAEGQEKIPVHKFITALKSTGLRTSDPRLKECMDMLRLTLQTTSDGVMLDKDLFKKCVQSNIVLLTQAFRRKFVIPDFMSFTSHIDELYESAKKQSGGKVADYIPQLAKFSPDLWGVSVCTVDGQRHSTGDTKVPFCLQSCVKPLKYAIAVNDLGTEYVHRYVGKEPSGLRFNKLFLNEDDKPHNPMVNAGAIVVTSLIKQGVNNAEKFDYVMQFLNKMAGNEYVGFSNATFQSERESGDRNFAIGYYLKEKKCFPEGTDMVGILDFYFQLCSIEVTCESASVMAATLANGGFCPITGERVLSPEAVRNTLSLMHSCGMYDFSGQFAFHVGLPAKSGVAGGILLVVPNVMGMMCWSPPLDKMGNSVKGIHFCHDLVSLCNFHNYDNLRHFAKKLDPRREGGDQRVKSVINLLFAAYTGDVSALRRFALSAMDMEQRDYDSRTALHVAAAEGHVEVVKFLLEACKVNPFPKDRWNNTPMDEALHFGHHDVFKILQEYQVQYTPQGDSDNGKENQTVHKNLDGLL

Turning to `CCCCC(CC)COC(=O)c1ccccc1O` (stereo not drawn), the molecule was called inactive in [1], in test [2], in test [3], in test [5] and in [6]. For the same molecule, the max response in test [4] was -12.2%; in test [7] it was -3.04%; in [8], 6.6% (inactive). For the same molecule, in [9], the activity change % (negative = inhibition) is 12.6% (inactive). The Potency result in [10], in test [11] and in test [12] was “inactive” throughout.

Turning to `COc1ccc2cc1Oc1cc3c(cc1OC)CC[N+](C)(C)[C@H]3Cc1ccc(cc1)Oc1c(OC)c(OC)cc3c1[C@@H](C2)[N+](C)(C)CC3`, in [10], the Potency entry was “inactive”.

For the molecule `CCCc1c(OCCCCc2nn[nH]n2)ccc(C(C)=O)c1O`, the molecule was called inactive in test [6]. For the same molecule, the max response in test [7] is 22.4%; in test [8], 3.05% (inactive). For the same molecule, the Potency result in test [10] and in test [13] was “inactive” throughout.

On to `CC(O)CN(CCN(CC(C)O)CC(C)O)CC(C)O` (stereo not drawn), for which the molecule was called inactive in [1], in test [2] and in test [3]. The max response is -7.75% in [7] and -14.1% (inactive) in test [8]. The Potency result in test [10], in test [11], in test [12] and in test [14] was “inactive” throughout.

Turning to `CCCCCCCCCCCCOS(=O)(=O)O`, the molecule was called inactive in test [1], in test [2], in test [3], in test [5] and in test [6]. The figures for the max response in test [4], in test [7] and in [8] were -1.31% [middle of 4 runs], -7.08% [middle of 4 runs] and 6.26% (inactive) [middle of 4 runs], respectively. Also, the activity change % (negative = inhibition) in test [9] was -2.2% (inactive). Also, the Potency entry in test [10], in test [12], in test [14] and in [13] was “inactive” each time.

In the case of `NCCNCCNCCN`, the molecule was classed as inactive in test [2], in test [3], in [5] and in test [6]. Besides, the max response was 1.23% in test [4], -7.08% in test [7] and 10.1% (inactive) in test [8]. Also, in test [9], the activity change % (negative = inhibition) was -6.32% (inactive). The Potency entry in test [10], in test [11], in test [12] and in [14] was “inactive” in each case.

For `COc1ccc(Cl)cc1C(=O)NCCc1ccc(S(=O)(=O)NC(=O)NC2CCCCC2)cc1`, the result in test [6], in test [16], in [17], in test [18] and in test [19] was inactive. The results for the max response in test [7] and in test [8] were 15.3% and -9.84% (inactive), respectively. In addition, the activity change % (negative = inhibition) in [9] is 12.2% (inactive). Further, the Potency result in [11], in [12], in test [13] and in [15] was “inactive” each time.

`[Cl][In]([Cl])[Cl]`: the molecule was called inactive in [2], in test [3] and in test [5]. Besides, the figures for the max response in test [4], in test [7] and in test [8] were -5.94%, -2.25% and 17.5% (inactive), respectively. The activity change % (negative = inhibition) in [9] was 2% (inactive). For the same molecule, the Potency entry in test [10], in test [12], in test [14] and in test [13] was “inactive” throughout.

Take `Oc1cccc(O)c1`: the outcome in test [1], in test [2], in test [3], in test [5] and in test [6] was inactive. Also, the max response in test [4] was -9.49%; in [7], -5.21%; in test [8] it was 1.73% (inactive). Moreover, the Potency entry in test [10], in test [11], in test [12], in [14] and in test [13] was “inactive” in each case.

On to `CCCCOC(=O)c1ccc(O)cc1`, for which the call in [2], in [3], in test [5] and in test [6] was inactive. Further, the max response in test [4] was 0.828% and -8.13%; in [7], -11.5% and -9.16%; in test [8], -15.2% (inactive) and -3.16% (inactive). In addition, in test [9], the activity change % (negative = inhibition) is -4.41% (inactive) and 2.19% (inactive). Further, the Potency entry in test [10], in test [12], in test [14] and in test [13] was “inactive” in each case.

Take `NCCNCCNCCNCCN`: the molecule was called inactive in [1], in [2], in [3], in test [5] and in [6]. Moreover, the max response in [4] is -10.7% and -8.96%; in test [7], -6.87%; in [8], -26.1% (inactive). Besides, the activity change % (negative = inhibition) in [9] was -25.9% (inactive) and -19% (inactive). For the same molecule, the Potency entry in test [10], in test [11], in test [12] and in test [14] was “inactive” throughout.

Consider `CNC(=O)Oc1ccc2c(c1)[C@]1(C)CCN(C)[C@@H]1N2C`, for which the result in test [1], in test [2], in [3], in test [5], in [6] and in test [16] was inactive. In addition, the result in test [17], in test [18] and in test [19] was inactive. Also, the results for the max response in test [4], in [7] and in test [8] were -13.6%, -2.66% and 1.77% (inactive), respectively. The activity change % (negative = inhibition) in test [9] was 3.24% (inactive). The Potency result in test [10], in test [11] and in test [12] was “inactive” in each case. Besides, in test [15], the Potency is 10 µM (active).

Consider `CC1(C)[C@@H]2CC[C@@]1(C)C(=O)C2`, for which the molecule was called inactive in [2], in test [3], in test [5] and in test [6]. The max response in [4] is -8.55%; in test [7], 1.15%; in test [8] it was 2.47% (inactive). Also, the activity change % (negative = inhibition) in [9] is -4.32% (inactive). For the same molecule, the Potency entry in test [10], in test [11] and in test [12] was “inactive” throughout. The Potency in test [14] is 2.56 µM (active); in [13], 9.99 µM (active).

`CN(C)CCC=C1c2ccccc2CCc2ccccc21`: the call in [2], in test [3], in test [5], in [6], in [16] and in test [17] was inactive. Moreover, the outcome in test [18] and in test [19] was inactive. Also, the max response in test [4] is 20%. Besides, the Potency result in test [11] is “inactive”.

For the origin of these results see PubChem BioAssay (NCATS).
